Source: the supplement of paper PMC6555819

What was measured:
Assay in all cases: PBM binding z-score (relative to random genomic background probes); higher = stronger binding; sequences stand for … in GC…GCGATTGACAGCGTAGAATGAAGG
[1] = test system: PPARg:RXRa DBDmut IVT, anti-RXR (DBD mutation: RXRa K156A/R161A, NR concentration 270 nM, RXRa partner concentration 90 nM)
Outline: (§1)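 The probes on custom Agilent 4×180K protein-binding microarrays were double-stranded, with 34-nt variable regions bearing direct-repeat seeds, single-nucleotide variants, half-site ablations and random human genomic background sequences. Incubation lasted 1 h with ligand-free nuclear receptor dimers in PBS pH 7.4, 2% milk, 0.02% Triton X-100, 1 mM DTT, 0.2 mg/mL BSA and 0.4 mg/ml salmon testes DNA. Antibodies against each partner (one per run) detected bound dimers, and fluorescence scans were regression-normalized. Binding z-scores take the random background probes as reference.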

[2] = test system: PPARg:RXRa IVT, anti-PPARg (NR concentration 270 nM, RXRa partner concentration 90 nM)
Outline: as §1

[3] = test system: PPARg DBDmut:RXRa IVT, anti-PPARg (DBD mutation: PPARg1 K132A/R137A, NR concentration 270 nM, RXRa partner concentration 90 nM)
Outline: as §1

[4] = test system: PPARg DBDmut IVT, anti-PPARg (DBD mutation: PPARg1 K132A/R137A, NR concentration 270 nM)
Outline: as §1

[5] = test system: PPARg homodimer (NR concentration 180 nM)
Outline: as §1

[6] = test system: PXR:RXRa (NR concentration 270 nM, RXRa partner concentration 90 nM)
Outline: as §1

[7] = test system: PXR homodimer (NR concentration 270 nM)
Outline: as §1

[8] = test system: RARa:RXR (NR concentration 270 nM, RXRa partner concentration 90 nM)
Outline: as §1

[9] = test system: RARa homodimer (NR concentration 270 nM)
Outline: as §1

[10] = test system: RARb:RXRa (NR concentration 270 nM, RXRa partner concentration 90 nM)
Outline: as §1

Row | Sequence | PBM binding z-score [1] | PBM binding z-score [2] | PBM binding z-score [3] | PBM binding z-score [4] | PBM binding z-score [5] | PBM binding z-score [6] | PBM binding z-score [7] | PBM binding z-score [8] | PBM binding z-score [9] | PBM binding z-score [10]
1 | TTACCAAGGTGAGCTGTGGTCGTTGATCCAACTC | 1.27 | 1.57 | 0.175 | 0.327 | -0.41 | 0.219 | -0.79 | -0.0403 | -0.989 | 1.04
2 | TAGCCGAGGTCAGATCGGGCCAGTATACGCTATA | 0.468 | 2.23 | 0.311 | -0.734 | 1.19 | 4.38 | -0.437 | 3.81 | -0.0454 | 4.42
3 | GCTGCTAGGACAGGTTGGTCAGCTAACGGGTACG | -0.0688 | -0.79 | -1.21 | -0.812 | -0.869 | -0.739 | -0.561 | -0.833 | -0.447 | 0.0113
4 | CCTTACGGGTCACGAGGTTTTAGCACGACGAGCG | 4.32 | 5.48 | 0.0926 | 0.246 | 2.12 | 3.85 | -0.106 | 4.95 | 0.695 | 4.54
5 | AGTAGCAGGCCAAGTTTGGGTCACTCAAACAAAG | 0.369 | 1.17 | -1.1 | -1.36 | 0.195 | 0.663 | -0.57 | 1.64 | -0.486 | 1.72
6 | ATATGTAGGTTTCATCCGGGTCATTCAGGCTATG | 4.9 | 4.69 | 1.71 | 1.7 | 1.33 | 2.86 | 2.28 | 2.55 | 0.582 | 1.43
7 | ATACCAAGGTGATCGTGAGATCGTTGATACTAAC | 0.453 | 1.18 | 0.758 | 0.465 | 0.145 | -0.151 | -0.339 | 0.227 | 0.462 | 0.492
8 | CGTCAAAGTTCACGGTAACGTAACAGAAAGCAGC | 0.827 | 2.31 | 0.983 | 0.91 | 2.72 | 4.93 | 2.72 | 4.67 | 1.67 | 5.25
9 | AACTCTAGGTAAGACTCAGTTCAGTGAAGAACGC | 1.6 | 0.848 | 0.278 | -0.04 | 0.345 | 0.534 | 0.651 | 0.155 | 0.797 | 0.272
10 | CCGAGTAGCTTATGGGGCATTCAGGCAACGGTGA | 0.454 | 0.117 | -1.42 | -1.07 | -0.422 | -0.731 | -0.54 | -0.568 | -0.432 | -0.266
11 | CCAGACAGGTGAGAAGCTAACTCAGCCTCGATTA | 1.24 | 0.141 | -0.708 | -1.08 | 0.381 | -0.471 | -0.163 | -0.265 | 0.766 | 0.227
12 | TCTTGTAGATCAATAGAGGTCAAGAAAGTGCGCT | 1.9 | 2.9 | 1.22 | 0.341 | 1.79 | 5.53 | 1.38 | 4.29 | 0.852 | 3.26
